Measurements reported in PubChem BioAssay.
Calls of active or inactive are those of the source. Unless noted, how the calls were made is not given here.

Assays:
[1] = kinase inhibitors against Plasmodium liver-stage infection, cell-based, known kinase inhibitor set, luminescence, hepatoma host viability (AID 624392); details: Plasmodium liver stage in hepatoma cells, luciferase luminescence, concentration not given here; liver cell % of control: measured here: host liver cell viability; parasite % of control: stronger effect = lower value;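 further: infected cells incubated roughly two days before readout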
[2] = modulators of glucocorticoid suppression of NF-kB, cell-based, luciferase, IL-1B stimulus, dexamethasone (AID 624486); details: NF-kB luciferase reporter, IL-1B + dexamethasone, luminescence; percent of negative control (+Dex): actives lie on both sides, concentration not given here; z-score: measured here: IL-1B alone, no Dex;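 on percent of negative control (+Dex): 100% = mean signal of vehicle control wells on the plate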
[3] = kinase inhibitors altering Pseudomonas killing of worms, whole organism (AID 651566);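 further: tested at 14 µM; sign flipped so higher z means a lower ratio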; details: C. elegans killed by P. aeruginosa, survival ratio
[4] = activators of macrophage pro-inflammatory response, cell-based, murine, luminescence (AID 652131); details: murine macrophage pro-inflammatory reporter, stronger effect = higher value
[5] = target: Cellular tumor antigen p53 (Homo sapiens) (UniProt P04637); experiment: kinase inhibitors altering GFP-p53 stability in HPV16-positive cells, imaging, known kinase inhibitor set, EGFP/DsRed ratio (AID 1053116); details: stronger effect = higher value; EGFP object count: measured here: GFP-p53 positive objects count;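 further: cells exposed to compounds for 24 h at 37 °C before reading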
[6] = IRF3 reporter activation in THP-1 macrophages, cell-based, PMA-stimulated THP-1, luminescence (AID 1053176); details: PMA-differentiated THP-1, IRF3 reporter luminescence; stronger effect = higher value
[7] = survival rescue of mitochondrial mutant cells in low glucose, primary screen, MELAS cybrids, Rieske KO mouse fibroblasts, CellTiter-Glo (AID 1508586;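 active means mean z-score across replicates of 1.96 or higher in either the MELAS or the Rieske mutant cell line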;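 further: z relative to plate mean and SD of compound and empty wells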)
[8] = MELAS cybrid survival, CellTiter-Glo 48 h, stronger effect = higher value
[9] = Rieske KO mouse fibroblast survival, CellTiter-Glo 72 h

Sequence of Cellular tumor antigen p53 (Homo sapiens) (P04637 whole entry, looked up): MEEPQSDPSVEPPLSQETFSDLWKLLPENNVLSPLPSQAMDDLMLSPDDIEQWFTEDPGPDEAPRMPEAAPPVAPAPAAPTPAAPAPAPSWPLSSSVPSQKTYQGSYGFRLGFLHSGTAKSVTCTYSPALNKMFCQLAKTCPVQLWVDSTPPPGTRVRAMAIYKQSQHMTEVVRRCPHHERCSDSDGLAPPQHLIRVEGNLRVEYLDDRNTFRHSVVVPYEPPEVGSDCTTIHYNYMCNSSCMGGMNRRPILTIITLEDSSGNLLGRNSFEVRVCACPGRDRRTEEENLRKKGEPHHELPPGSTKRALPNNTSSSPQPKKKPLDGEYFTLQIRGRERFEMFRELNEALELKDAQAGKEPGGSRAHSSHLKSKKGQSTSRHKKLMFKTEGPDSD

Structure (SMILES) | liver cell % of control [1] [%] | parasite % of control [1] | percent of negative control (+Dex) [2] | z-score [2] | z-score [3] | z-score [4] | EGFP object count [5] | EGFP/DsRed ratio [5] | fraction signal [6] | z-score [7, 8] | z-score [7, 9]
O=C1NC(=O)C(c2ccc(Cl)cc2)=C1Nc1ccc(Cl)c(C(=O)O)c1 | 104 | 127% (inactive) | 92% (inactive) | 0.785 | 0.035 (inactive) | 0.277 (inactive) | 4 | 0.0822 (inactive) | -0.003 (inactive) | -0.525 (inactive) | -0.308
COc1c(C(N)=O)cc(-c2ccc(Cl)cc2)cc1-c1ccc(S(N)(=O)=O)cc1 | 100 | 180% (inactive) | 90.5% (inactive) | 0.135 | -0.43 (inactive) | 0.956 (inactive) | 4 | 0.128 (inactive) | -0.003 (inactive) | 0.239 (inactive) | 0.0436
CS(=O)(=O)CCNCc1ccc(-c2ccc3ncnc(Nc4ccc(OCc5ccccc5)cc4)c3c2)o1 | 63.9 | 59.1% (inactive) | 74.5% (inactive) | -1.54 | 0.41 (inactive) | -0.003 (inactive) | 6.5 | 0.116 (inactive) | 0.006 (inactive) | 0.5 (inactive) | -0.312
COc1cc2ncnc(Nc3ccc(C)c(O)c3)c2cc1OC | 56.5 | 110% (inactive) | 65.5% (inactive) | -2.25 | 0.58 (inactive) | 2.59 (inactive) | 6 | 0.129 (inactive) | 0.0075 (inactive) | 1.32 (inactive) | -0.31
CN1CCC(n2cnc(-c3ccc(F)cc3)c2-c2ccnc(N)n2)CC1 | 83.2 | 168% (inactive) | 107% (inactive) | 2.09 | 0.34 (inactive) | 3.77 (inactive) | 1.5 | 0.024 (inactive) | -0.004 (inactive) | -0.312 (inactive) | -0.31
Fc1cccc(COc2ccc(Nc3ncnc4cc(-c5ccc[nH]5)sc34)cc2Cl)c1 | 45.8 | 16.2% (inactive) | 66.5% (inactive) | -1.57 | 0.215 (inactive) | -0.371 (inactive) | 3 | 0.034 (inactive) | -0.0045 (inactive) | -0.761 (inactive) | -0.0837
CN(c1ccc(NC(=O)NCCN2CCOCC2)cc1)c1ccnc(Nc2ccc(CS(C)(=O)=O)cc2)n1 | 99.9 | 114% (inactive) | 94% (inactive) | -0.155 | 0.89 (inactive) | 2.96 (inactive) | 3 | 0.184 (inactive) | -0.0035 (inactive) | -0.011 (inactive) | -0.139
CCn1c(-c2nonc2N)nc2c(C#CCN)ncc(OCCCN)c21 | 63.5 | 112% (inactive) | 85% (inactive) | -0.55 | -0.71 (inactive) | 3.14 (inactive) | 6 | 0.152 (inactive) | -0.008 (inactive) | -0.193 (inactive) | -0.317
CCCN1CCC(Oc2cc(Nc3nc(Nc4cccc(F)c4C(N)=O)c4cc[nH]c4n3)c(OC)cc2Cl)CC1 | 60.5 | 168% (inactive) | 77.5% (inactive) | -0.445 | 0.48 (inactive) | -0.663 (inactive) | 67.5 | 0.575 (active) | 0.0095 (inactive) | 0.312 (inactive) | 0.375
CNC(=O)c1sc(-n2cnc3cc(OC)c(OC)cc32)cc1OCc1ccccc1C(F)(F)F | 124 | 77.7% (inactive) | 68.5% (inactive) | -0.645 | -0.51 (inactive) | -0.587 (inactive) | 5.5 | 0.105 (inactive) | -0.005 (inactive) | -0.801 (inactive) | -0.0583
CCn1c(-c2nonc2N)nc2cncc(C(=O)NCCNC)c21 | 80.5 | 190% (inactive) | 89% (inactive) | -0.865 | 0.43 (inactive) | -0.531 (inactive) | 7 | 0.122 (inactive) | -0.011 (inactive) | 3 (active) | 0.0886
CC1=C(C(=O)Nc2ccc3[nH]ncc3c2)C(c2ccc(Cl)c(Cl)c2)CC(=O)N1 (centres undefined) | 100 | 160% (inactive) | 83.5% (inactive) | -1.08 | -0.52 (inactive) | -0.714 (inactive) | 2 | 0.0149 (inactive) | -0.0025 (inactive) | -0.00134 (inactive) | -0.0171
c1ccc(Cc2nc3ccc(Nc4ncnc5ccccc45)cc3[nH]2)cc1 | 166 | 15.2% (inactive) | 83% (inactive) | -0.365 | 1.34 (inactive) | 4.91 (inactive) | 5 | 0.119 (inactive) | -0.007 (inactive) | 0.254 (inactive) | -0.299
Fc1ccc(-c2cc(C3CNNC3c3ccccn3)ccn2)cc1 (centres undefined) | 162 | 60.9% (inactive) | 81% (inactive) | -1.07 | 0 (inactive) | -0.015 (inactive) | 3 | 0.0511 (inactive) | -0.0065 (inactive) | 0.213 (inactive) | -0.249
COc1cccc(/C=N/Nc2ncnc3c2cnn3-c2cccc(OC)c2)c1 | 96.7 | 107% (inactive) | 91.5% (inactive) | -0.3 | -0.385 (inactive) | 0.307 (inactive) | 9 | 0.222 (inactive) | 0.0045 (inactive) | 0.209 (inactive) | -0.582
O=C(Nc1n[nH]c2cc(-c3ccc(F)cc3)ccc12)C1CC1 | 152 | 140% (inactive) | 115% (inactive) | 1.05 | 0.27 (inactive) | 0.642 (inactive) | 3 | 0.145 (inactive) | -0.001 (inactive) | -1.18 (inactive) | -0.329
CN1CCC(n2cnc(-c3ccc(F)cc3)c2-c2ccnc(Nc3ccccc3)n2)CC1 | 67.1 | 74.5% (inactive) | 101% (inactive) | -0.08 | 0.955 (inactive) | 0.813 (inactive) | 3 | 0.0706 (inactive) | 0.005 (inactive) | -0.528 (inactive) | -0.322
O=C(Nc1n[nH]c2nc(-c3ccco3)c(Br)cc12)C1CC1 | 109 | 102% (inactive) | 95% (inactive) | 0.68 | -0.17 (inactive) | 0.441 (inactive) | 4 | 0.447 (inactive) | -0.002 (inactive) | -1.24 (inactive) | 0.037
CN1CCN(Cc2ccc(-c3cc4ncnc(Nc5ccc(OCc6cccc(F)c6)c(Cl)c5)c4s3)o2)CC1 | 69.8 | 97% (inactive) | 86.5% (inactive) | -0.395 | 0.455 (inactive) | -0.527 (inactive) | 11.5 | 0.213 (inactive) | 0.006 (inactive) | 0.235 (inactive) | -0.538
CS(=O)(=O)CCNCc1cc(-c2cc3c(Nc4ccc(OCc5cccc(F)c5)c(Cl)c4)ncnc3s2)cs1 | 91.2 | 132% (inactive) | 79.5% (inactive) | -0.645 | 0.375 (inactive) | 0.207 (inactive) | 4.5 | 0.11 (inactive) | -0.0035 (inactive) | -0.394 (inactive) | -0.666
CCOc1ccc2c(-c3ccnc(Nc4cccc(C(F)(F)F)c4)n3)cnn2n1 | 69.9 | 174% (inactive) | 78% (inactive) | 0 | 0.335 (inactive) | -0.613 (inactive) | 10 | 0.229 (inactive) | 0.0035 (inactive) | -0.0749 (inactive) | -0.0737
CS(=O)(=O)Nc1cccc(-c2ccc3c(NC(=O)C4CC4)n[nH]c3c2)c1 | 89.6 | 233% (inactive) | 96% (inactive) | 0.535 | 0.185 (inactive) | -0.214 (inactive) | 7 | 0.137 (inactive) | -0.0065 (inactive) | -0.446 (inactive) | -0.47
CCc1ccc(Oc2nccc(-c3c(-c4ccc(F)cc4)ncn3C3CCNCC3)n2)cc1 | 78.5 | 140% (inactive) | 104% (inactive) | 0.41 | 0.125 (inactive) | -0.495 (inactive) | 4.5 | 0.0563 (inactive) | -0.0095 (inactive) | -0.158 (inactive) | -0.111
COc1ccc(-c2cc(C3CNNC3c3ccccn3)ccn2)cc1 (centres undefined) | 171 | 92.3% (inactive) | 104% (inactive) | 1.42 | -0.77 (inactive) | 2.73 (inactive) | 3.5 | 0.0398 (inactive) | -0.0055 (inactive) | -0.36 (inactive) | -0.107
CCCN1CCCC(c2ccc(Nc3nc(Nc4cc(F)ccc4C(N)=O)c4cc[nH]c4n3)c(OC)c2)C1 (centres undefined) | 71 | 101% (inactive) | 73.5% (inactive) | -2.44 | 1.62 (inactive) | -0.56 (inactive) | 50.5 | 0.576 (inactive) | -0.003 (inactive) | -0.991 | 4.23
O=C1NC(=O)C(c2cccc(Cl)c2)=C1Nc1ccc(Cl)c(C(=O)O)c1 | 102 | 122% (inactive) | 96.5% (inactive) | 0.205 | -0.33 (inactive) | -0.043 (inactive) | 2.5 | 0.103 (inactive) | 0 (inactive) | -0.755 (inactive) | -0.327
CN(C)c1ccc2[nH]c(O)c(C=Nc3ccc(S(N)(=O)=O)cc3)c2c1 | 88.2 | 103% (inactive) | 93% (inactive) | 0.245 | 0.065 (inactive) | 0.675 (inactive) | 6.5 | 0.209 (inactive) | -0.008 (inactive) | 1.57 (inactive) | -0.102
COc1cccc(-n2cnc3c(N/N=C/c4ccncc4)ncnc32)c1 | 88.9 | 105% (inactive) | 104% (inactive) | 0.5 | -1.34 (inactive) | -0.055 (inactive) | 1.5 | 0.0324 (inactive) | 0.0015 (inactive) | 2.14 (active) | 0.0192
COc1cc(Nc2nccc(Nc3ccc4c(C)[nH]nc4c3)n2)cc(OC)c1OC | 142 | 247% (inactive) | 68% (inactive) | -1.93 | -0.535 (inactive) | 2.91 (inactive) | 2 | 0.0182 (inactive) | -0.01 (inactive) | -0.786 | 5.33
